Measured values as given in PubChem BioAssay (NCATS).
For part of these data: Entries with a potency or affinity are not part of this list. The source made the active and inactive calls.

Details: Ebola virus entry reporter assay, green channel fluorescence
In the case of `Nc1cccc2c1CN(C1CCC(=O)NC1=O)C2=O` (stereo unspecified), the outcome is reported as “inactive”. In the case of `CC[C@@H](CO)NCCN[C@@H](CC)CO`, the outcome is reported as “inactive”. With `CNC(=O)c1cc(Oc2ccc(NC(=O)Nc3ccc(Cl)c(C(F)(F)F)c3)cc2)ccn1` the outcome was “inactive”. With `C#Cc1cccc(Nc2ncnc3cc(OCCOC)c(OCCOC)cc23)c1` the outcome was “inactive”. For `CN(C)CCC=C1c2ccccc2CCc2ccccc21`, the outcome was “inactive”. With `CCC1(c2ccccc2)C(=O)NCNC1=O` the outcome was “inactive”. With `Cc1nccn1CC1CCc2c(c3ccccc3n2C)C1=O` (stereo unspecified) the outcome was “inactive”. With `Cc1nc(Nc2ncc(C(=O)Nc3c(C)cccc3Cl)s2)cc(N2CCN(CCO)CC2)n1` the outcome was “inactive”. With `O=C(O)COCCN1CCN(C(c2ccccc2)c2ccc(Cl)cc2)CC1` (stereo unspecified) the outcome was “inactive”. For `Cc1oncc1C(=O)Nc1ccc(C(F)(F)F)cc1`, the outcome was “inactive”. For `CCC(C)(C)C(=O)O[C@H]1C[C@@H](C)C=C2C=C[C@H](C)[C@H](CC[C@@H]3C[C@@H](O)CC(=O)O3)[C@H]21`, the outcome was “inactive”. With `N=c1nc(N2CCCCC2)cc(N)n1O` the outcome was “inactive”. In the case of `COc1cc2nc(N(C)CCCNC(=O)C3CCCO3)nc(N)c2cc1OC` (stereo unspecified), the outcome is reported as “inactive”. With `CN/C(=C\[N+](=O)[O-])NCCSCc1ccc(CN(C)C)o1` the outcome was “inactive”. In the case of `N[C@@H](Cc1ccc(N(CCCl)CCCl)cc1)C(=O)O`, the outcome is reported as “inactive”. For `O=C1CC[C@@]2(O)[C@H]3Cc4ccc(O)c5c4[C@@]2(CCN3CC2CC2)[C@H]1O5`, the outcome was “inactive”. For `CN(C/C=C/C#CC(C)(C)C)Cc1cccc2ccccc12`, the outcome was “inactive”. In the case of `CC(c1cc2ccccc2s1)N(O)C(N)=O` (stereo unspecified), the outcome is reported as “inactive”. For `Oc1cn2c(n1)Nc1ccc(Cl)c(Cl)c1C2`, the outcome was “inactive”. For `Cc1ncc([N+](=O)[O-])n1CCO`, the outcome was “inactive”.

Details: Ebola virus entry cell assay, ratio channel
For `NC(=O)N1c2ccccc2CC(=O)c2ccccc21`, the outcome was “inactive”. For `CC(=O)O[C@@]12CO[C@@H]1C[C@H](O)[C@@]1(C)C(=O)[C@H](O)C3=C(C)[C@@H](OC(=O)[C@H](O)[C@@H](NC(=O)OC(C)(C)C)c4ccccc4)C[C@@](O)([C@@H](OC(=O)c4ccccc4)[C@H]21)C3(C)C`, the outcome was “inactive”. For `CCOC(=O)[C@H](CCc1ccccc1)N[C@@H](C)C(=O)N1Cc2ccccc2C[C@H]1C(=O)O`, the outcome was “inactive”. With `OCCN1C[C@H](O)[C@@H](O)[C@H](O)[C@H]1CO` the outcome was “inactive”. With `COc1ccc2nc(S(=O)Cc3ncc(C)c(OC)c3C)[nH]c2c1` (stereo unspecified) the outcome was “inactive”. For `Nc1[nH]c(=O)ncc1F`, the outcome was “inactive”. For `CCCCc1ncc(/C=C(\Cc2cccs2)C(=O)O)n1Cc1ccc(C(=O)O)cc1`, the outcome was “inactive”. With `CCn1cc(C(=O)O)c(=O)c2cc(F)c(N3CCNCC3)cc21` the outcome was “inactive”. In the case of `CC12CC3CC(C)(C1)CC(N)(C3)C2`, the outcome is reported as “inactive”. With `O=C(CCCCCCC(=O)Nc1ccccc1)NO` the outcome was “inactive”. In the case of `CC(C)(C#N)c1cc(Cn2cncn2)cc(C(C)(C)C#N)c1`, the outcome is reported as “inactive”. With `OC(Cn1cncn1)(Cn1cncn1)c1ccc(F)cc1F` the outcome was “inactive”. For `CC(C)C[C@H](NC(=O)[C@H](Cc1ccccc1)NC(=O)c1cnccn1)B(O)O`, the outcome was “inactive”. For `C#CCN(C)[C@H](C)Cc1ccccc1`, the outcome was “inactive”. For `Cc1[nH]cnc1CN1CCc2c(c3ccccc3n2C)C1=O`, the outcome was “inactive”. With `NS(=O)(=O)c1cc2c(cc1C(F)(F)F)NCNS2(=O)=O` the outcome was “inactive”. With `O=P(O)(O)C(O)(Cc1cccnc1)P(=O)(O)O` the outcome was “inactive”. In the case of `Nc1nnc(-c2cccc(Cl)c2Cl)c(N)n1`, the outcome is reported as “inactive”. In the case of `Nc1cccc2c1CN(C1CCC(=O)NC1=O)C2=O` (stereo unspecified), the outcome is reported as “inactive”. For `CC[C@@H](CO)NCCN[C@@H](CC)CO`, the outcome was “inactive”. In the case of `CNC(=O)c1cc(Oc2ccc(NC(=O)Nc3ccc(Cl)c(C(F)(F)F)c3)cc2)ccn1`, the outcome is reported as “inactive”. With `C#Cc1cccc(Nc2ncnc3cc(OCCOC)c(OCCOC)cc23)c1` the AC50 was 8.91 µM (active). In the case of `CN(C)CCC=C1c2ccccc2CCc2ccccc21`, the AC50 is reported as 11.2 µM (active). With `CCC1(c2ccccc2)C(=O)NCNC1=O` the outcome was “inactive”. With `Cc1nccn1CC1CCc2c(c3ccccc3n2C)C1=O` (stereo unspecified) the outcome was “inactive”. With `Cc1nc(Nc2ncc(C(=O)Nc3c(C)cccc3Cl)s2)cc(N2CCN(CCO)CC2)n1` the AC50 was 28.2 µM (active). For `O=C(O)COCCN1CCN(C(c2ccccc2)c2ccc(Cl)cc2)CC1` (stereo unspecified), the outcome was “inactive”. For `Cc1oncc1C(=O)Nc1ccc(C(F)(F)F)cc1`, the outcome was “inactive”. In the case of `CCC(C)(C)C(=O)O[C@H]1C[C@@H](C)C=C2C=C[C@H](C)[C@H](CC[C@@H]3C[C@@H](O)CC(=O)O3)[C@H]21`, the outcome is reported as “inactive”. In the case of `N=c1nc(N2CCCCC2)cc(N)n1O`, the outcome is reported as “inactive”. With `COc1cc2nc(N(C)CCCNC(=O)C3CCCO3)nc(N)c2cc1OC` (stereo unspecified) the outcome was “inactive”.
